From PubChem BioAssay AID777 (Sanford-Burnham Center for Chemical Genomics, 2007)
The whole screen tested about 96,000 compounds, of which about 19,000 (20%) were called active. A selection follows. A number with no mark means an inactive call.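 Rule for the calls: active = blocking of liver enzyme CYP2C9 beyond about 50% at 5 µM (limit read from the data); inactive = the rest.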

biological target: Cytochrome P450 2C9 (Homo sapiens) (UniProt P11712); assay: blockers of cytochrome P450 2C9 activity – biochemical, luminescence, ADME assay, primary screen (AID 777); details: CYP2C9 Supersomes, luciferin-H conversion, at 5 µM, stronger effect = higher value
Sequence (P11712 whole entry, looked up): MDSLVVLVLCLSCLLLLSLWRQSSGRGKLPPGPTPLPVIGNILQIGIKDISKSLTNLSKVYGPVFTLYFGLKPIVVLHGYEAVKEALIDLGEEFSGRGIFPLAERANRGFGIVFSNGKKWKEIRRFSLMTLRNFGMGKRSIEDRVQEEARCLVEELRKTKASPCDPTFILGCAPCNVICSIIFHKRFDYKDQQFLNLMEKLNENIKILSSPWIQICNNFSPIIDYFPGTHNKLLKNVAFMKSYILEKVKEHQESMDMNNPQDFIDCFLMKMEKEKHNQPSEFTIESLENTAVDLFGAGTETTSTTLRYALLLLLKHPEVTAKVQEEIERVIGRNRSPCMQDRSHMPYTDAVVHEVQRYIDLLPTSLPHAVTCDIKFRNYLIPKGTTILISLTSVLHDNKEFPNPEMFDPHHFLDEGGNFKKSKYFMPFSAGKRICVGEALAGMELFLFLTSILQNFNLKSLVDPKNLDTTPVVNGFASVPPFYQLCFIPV

SMILES	inhibition
O=C(Oc1cccnc1)c1cc2ccccc2oc1=O	30.1%
CCOc1cc(-c2cc(-c3ccc(OC)cc3)nc(N)c2C#N)ccc1O	47.2%
CCc1nnc(NS(=O)(=O)c2ccc(N=Cc3c(C)[nH]n(-c4ccc(C)cc4)c3=O)cc2)s1	17%
COc1ccc(NC(=O)CSc2nnc(-c3cccs3)n2Cc2ccco2)cc1OC	30.5%
CC(C)(O)C(=O)NN(C(=O)c1ccccc1)c1cccc(Br)c1	-6.8%
COc1cccc(-c2cc3nc4c(c(N5CCC6(CC5)OCCO6)n3n2)CCCC4)c1	49.8%
N#CC(C(=O)c1ccc(S(=O)(=O)N2CCCCCC2)cc1)c1nc2ccccc2[nH]1 (centres undefined)	67.8% (active)
O=C(COc1ccc(S(=O)(=O)NCCc2ccccc2)cc1)N1CCCC1	45.1%
COc1ccccc1NC(=O)/C=C/C(N)=O	-19.3%
COC(=O)c1ccc(C2CC(=O)Nc3cc(OC)c(OC)cc32)cc1 (centres undefined)	30.2%
CC(=O)c1c(N2CCOCC2)nc(=S)n(-c2cc(C)ccc2C)c1C	-8.6%
COc1cc(/C=C2/C(=O)ON=C2C)ccc1OCc1ccccc1F	-5.4%
Cc1oc(-c2ccccc2F)nc1CS(=O)(=O)CC(=O)NCCCN(C)C1CCCCC1	-10.6%
O=C(Cc1ccc(S(=O)(=O)N2CCOCC2)s1)NCCC(c1ccccc1)c1ccccc1	71.6% (active)
Cc1nnc(SCC(N)=O)n1CC1CCCO1 (centres undefined)	0.5%
COCc1cc(C(C)=O)ccc1OC	-37.2%
COC(=O)Cn1nc(-c2ccccc2)c2cc(Cl)ccc21	25.2%
COc1ccccc1N1CCN(C(=O)c2ccc(S(=O)(=O)N3CCCCC3)cc2)CC1	45.8%
CCCN(CCC)CCNC(=O)c1cc2c(C)nc3ccccc3c2o1	8.6%
CCOc1cc(S(=O)(=O)NCc2ccc3c(c2)OCO3)ccc1F	61% (active)
CCOC(=O)c1sc(=S)n(-c2cccc(OC)c2)c1N	-20.4%
Cc1cccn2c(=O)c(/C=C3\SC(=S)N(CC(C)C)C3=O)c(NCCCOC(C)C)nc12	27%
CCC(=O)Nc1ccc(C(=O)CSc2nnc(CNc3ccc(Cl)cc3)o2)cc1OC	-44.6%
Oc1ccc(CNc2ccccc2O)cc1	22.4%
Cc1cc(C)nc(NC(=O)C(C)N2C(=O)c3ccccc3C2=O)n1 (centres undefined)	-15.6%

SMILES	inhibition
O=C(Nc1cccn(Cc2c(Cl)cccc2Cl)c1=O)c1ccc(Cl)cc1	71.8% (active)
CCc1ccccc1N(CC(=O)N1CCN(c2ccccc2F)CC1)S(C)(=O)=O	2.9%
CCOC(=O)NC(C(F)(F)F)(C(F)(F)F)P(=O)(c1ccccc1)c1ccccc1	-2.2%
CC1(C)Cc2c(C#N)c(SCc3nc4ccccc4[nH]3)nc(N3CCOCC3)c2CO1	96.2% (active)
COC(=O)c1ccccc1NC(=O)CSc1ccccn1	-10.9%
COc1ccc(OCCCC(=O)Nc2nnc(C3CCCO3)s2)cc1 (centres undefined)	45.3%
CCOC(=O)c1c(C)[nH]c(C(=O)NCc2ccccc2OC)c1C	78.3% (active)
COCCNC(=S)c1ccc(OC)cc1	-13.3%
COc1ccc(C(C(O)C(=O)c2c[nH]c3ccccc23)N2CCN(c3ccccc3)CC2)cc1 (centres undefined)	26.9%
COc1ccc(N(CC(=O)N/N=C/c2cccc3c2OCCO3)S(=O)(=O)c2ccc(NC(C)=O)cc2)cc1	76.1% (active)
CCCc1nc2scc(-c3ccc(C)cc3)c2c(=O)n1N	27.6%
COC(=O)c1sccc1-n1cccc1C(=O)C(=O)N1CCCCC1	7.3%
O=C(Nc1ccc2c(c1)nc1n2CCCCC1)c1cc(S(=O)(=O)N2CCOCC2)ccc1Cl	43.5%
Cc1nc(NC(=O)CN(C)S(=O)(=O)c2ccc(Cl)cc2)sc1C	61.3% (active)
CCN(CC)CCNC(=O)CCCCCn1c(=O)[nH]c2cc(C(=O)OC)ccc2c1=O	2.6%
O=C(Cn1nc(Cc2cccnc2)c2ccccc2c1=O)NCC1CCCO1 (centres undefined)	21.3%
COc1ccc(/C=C(/NC(=O)c2ccc(C)cc2)c2nc3ccccc3[nH]2)cc1OC	69.5% (active)
COCc1cc(=O)[nH]c2cc(NC(=O)C(F)(F)F)c(C)cc12	13.9%
Cc1cc2[nH]ncc2cc1NC(=S)NC(=O)c1ccccc1	97.8% (active)
Cc1ccc(C(=O)Nc2ccccc2C(=O)NC2CCCCC2)cc1S(=O)(=O)N1CCOCC1	23.7%
COc1ccc(-c2cc(C(F)(F)F)nc(NCc3cccnc3)n2)cc1	55.3% (active)
COc1cc(OC)cc(C(=O)NC2CCN(C(=O)N3c4ccccc4Sc4ccccc43)CC2)c1	41.4%
O=C(c1ccccc1)N1CCN(C(=O)N2CCCCC2)CC1	1.9%
Cc1ccc(S(=O)(=O)c2c(N)n(C)c3nc4ccccc4nc23)cc1	14.2%
